We go through 62 compounds from the supplement of paper PMC11060735.

Several values for one entry are separate records, joined by “and”; a condition that tells them apart may be missing. Equal values may be shown once. Where a name gives a salt, the structure may show the parent alone. The campaign covered roughly 1,800 compounds. About 50 (3%) showed activity. This is one part of a sample in which actives are shown more often than they occur. Values without a mark were called inactive.

The subject of the experiment is mouse p16Ink4a+/- lung fibroblasts (INKBRITE, bleomycin-injured). In words: percentage of GFP+ (p16Ink4a+) fibroblasts among all cells in well; higher = less depletion of p16Ink4a+ cells, active = 20 or less. As to conditions: 1 µM; 3 days.
For `CCN(Cc1ccncc1)C(=O)C(CO)c1ccccc1` (configuration not stated) [Tropicamide], the “percentage of GFP+” value is 49.3%.
Under `Cn1cc(CNCC2CCN(c3ncc(C(=O)NO)cn3)CC2)c2ccccc21` [Quisinostat] stands 1.92% (active).
Under `CC(C)OC(=O)OCOP(=O)(CO[C@H](C)Cn1cnc2c(N)ncnc21)OCOC(=O)OC(C)C` [Tenofovir Disoproxil] stands 37.9%; under `C[C@H](NC(=O)/C(C#N)=C/c1cccc(Br)n1)c1ccccc1`, 43%; under `Nc1ccccc1NC(=O)c1ccc(CNC(=O)OCc2cccnc2)cc1` [Entinostat], 32%.
Turning to `Nc1cccc2c1C(=O)N(C1CCC(=O)NC1=O)C2=O` (configuration not stated) [Pomalidomide], the “percentage of GFP+” value was 46.7%.
Under `CC(=O)c1cc([N+](=O)[O-])c(Sc2cccc(Cl)c2Cl)s1` stands 41.2%; under `CC(C)(OCc1nn(Cc2ccccc2)c2ccccc12)C(=O)O` [Bindarit], 45.3%; under `Cn1c(=O)c(F)c(Nc2ccc(I)cc2F)c2c(=O)n(C[C@@H](O)CO)cnc21`, 28.4%.
As to `CC(C)c1nc(CN(C)C(=O)N[C@@H](CCN2CCOCC2)C(=O)N[C@H](CC[C@H](Cc2ccccc2)NC(=O)OCc2cncs2)Cc2ccccc2)cs1` [Cobicistat], the “percentage of GFP+” value is 43.4%.
The value for `CC(C)n1c(/C=C/[C@@H](O)C[C@@H](O)CC(=O)O)c(-c2ccc(F)cc2)c2ccccc21` [Fluvastatin] was 19.7% (active).
The value for `O=NO` [Sodium Nitrite] was 52.2%; that for `Cc1cc(Nc2cc(CN3CCOCC3)c3nc(C)c(Cc4ccc(Cl)cc4F)n3n2)[nH]n1` was 43.7%.
Under `O=S(=O)(c1cccc2cnccc12)N1CCCNCC1` [Fasudil Hydrochloride] stands 48.7%; under `CN1CC[C@H](c2c(O)cc(O)c3c(=O)cc(-c4ccccc4Cl)oc23)[C@H](O)C1` [Flavopiridol], 4.28% (active); under `Cc1ccc(NC(=O)c2ccc(CN3CCN(C)CC3)cc2)cc1Nc1nccc(-c2cccnc2)n1` [Imatinib, Imatinib Mesylate], 32.5% and 39%.
In the case of `Cc1ccc(NC(=O)c2ccc(CN3CCN(C)CC3)cc2)cc1Nc1nc(-c2cccnc2)cs1` [Masitinib], the “percentage of GFP+” value is 30.8%.
The value for `COc1ccc(COc2ccc(Cc3cnc(N)nc3N)cc2OC)cc1` was 33.4%.
The value for `N[C@@H](CC(=O)N1CCn2c(nnc2C(F)(F)F)C1)Cc1cc(F)c(F)cc1F` [Sitagliptin] was 44.6%; that for `O=C(NC1CCOCC1)c1ccc(-c2cc(-c3c[nH]nc3-c3ccccn3)ccn2)cc1` was 40.4%; that for `CCC(=O)Nc1cccc(Oc2nc(Nc3ccc(N4CCN(C)CC4)cc3OC)ncc2Cl)c1` was 42.3%.
Under `CN1c2cc(O)c(N=NC(N)=O)cc2CC1S(=O)(=O)O` (configuration not stated) [Carbazochrome sodium sulfonate] stands 43%; under `CN1CCN(CCCN2c3ccccc3Sc3ccc(C(F)(F)F)cc32)CC1` [Trifluoperazine], 52%; under `CN(Cc1ccc(C(C)(C)C)cc1)Cc1cccc2ccccc12` [Butenafine], 51.2%.
On to `CN(NC(=O)CC(=O)NN(C)C(=S)c1ccccc1)C(=S)c1ccccc1` [Elesclomol], for which the “percentage of GFP+” value was 12% (active).
Under `Cc1[nH]c2ccccc2c1CCNCc1ccc(/C=C/C(=O)NO)cc1` [Panobinostat] stands 2.9% (active); under `Cc1ccc(=O)n(-c2ccccc2)c1` [Pirfenidone], 46%; under `CC(C)(C)c1cnc(CSc2cnc(NC(=O)C3CCNCC3)s2)o1`, 28.7%.
Under `C/C(=N\NC(=S)N1CCC1)c1ccccn1` stands 6.13% (active).
Under `O=C(O)CCCc1c[nH]c2ccccc12` [3-Indolebutyric Acid] stands 48.2%; under `Cn1c(N2CCCCS2(=O)=O)nc(C(=O)NCc2ccc(F)cc2)c(O)c1=O`, 26.4%.
With `CC(=O)[C@]1(O)Cc2c(O)c3c(c(O)c2[C@@H](O[C@H]2C[C@H](N)[C@H](O)[C@H](C)O2)C1)C(=O)c1ccccc1C3=O` [Idarubicin, Idarubicin Hydrochloride], the “percentage of GFP+” value is 19.9% (active).
The value for `OC(CC1c2ccccc2-c2cncn21)C1CCCCC1` (configuration not stated) was 43%; that for `CO[C@H]1C[C@@H]2CC[C@@H](C)[C@@](O)(O2)C(=O)C(=O)N2CCCC[C@H]2C(=O)O[C@H]([C@H](C)C[C@@H]2CC[C@@H](O)[C@H](OC)C2)CC(=O)[C@H](C)/C=C(\C)[C@@H](O)[C@@H](OC)C(=O)[C@H](C)C[C@H](C)/C=C/C=C/C=C/1C` [Rapamycin] was 37.8%; that for `Cc1c(CN2CCN(C(=O)[C@H](C)O)CC2)sc2c(N3CCOCC3)nc(-c3cnc(N)nc3)nc12` was 34.5%.
The value for `O=C(/C=C/c1ccc(CN(CCO)CCc2c[nH]c3ccccc23)cc1)NO` [Dacinostat] was 4.88% (active).
The value for `CN1CCc2c(c3ccccc3n2Cc2ccc(C(=O)NO)cc2)C1` [Tubastatin A HCl] was 53.9% and 45%.
For the compound `CC(/C=C/C(=O)NO)=C\[C@@H](C)C(=O)c1ccc(N(C)C)cc1` [Trichostatin A], the “percentage of GFP+” value is 10.8% (active).
Under `C=CCNC(N)=S` [Allylthiourea] stands 35%; under `CCn1cc(C(=O)O)c(=O)c2cc(F)c(N3CCNC(C)C3)c(F)c21` (configuration not stated) [Lomefloxacin], 44%.
As to `O=C1CCc2cc(OCCCCc3nnnn3C3CCCCC3)ccc2N1` [Cilostazol], the “percentage of GFP+” value was 45.1%.
Under `COC(=O)C1=C(C)N=C(C)/C(=C(/O)OC)C1c1ccccc1[N+](=O)[O-]` (configuration not stated) [Nifedipine] stands 34.3%; under `Cn1c(=O)c2c(ncn2CC2OCCO2)n(C)c1=O` [Doxofylline], 41%; under `CCCCc1nc2cc(/C=C/C(=O)NO)ccc2n1CCN(CC)CC` [Pracinostat], 24.8%.
As to `Cc1cc(C2CCCCC2)n(O)c(=O)c1` [Ciclopirox], the “percentage of GFP+” value was 29.6% and 35.5%.
The value for `C=CCc1cc(OC)c(O)c(C(=O)NCCO)c1` [Alibendol] was 42.5%; that for `COc1cc(/C=C/C(=O)/C=C(O)/C=C/c2ccc(O)c(OC)c2)ccc1O` was 38.1%; that for `Cn1c(=O)n(-c2ccc(C(C)(C)C#N)cc2)c2c3cc(-c4cnc5ccccc5c4)ccc3ncc21` [Dactolisib] was 36%.
For `CC(C)(C)C(=O)OCOP(=O)(COCCn1cnc2c(N)ncnc21)OCOC(=O)C(C)(C)C` [Adefovir Dipivoxil], the “percentage of GFP+” value was 19.4% (active).
The value for `CC(=O)O/N=C1/C(=O)N(Cc2cc(Cl)ccc2Cl)c2ccc(Cl)cc21` was 51.6%.
For the compound `COC(=O)[C@H](Cc1ccccc1)NC(=O)[C@@H](N)CC(=O)O` [Aspartame], the “percentage of GFP+” value is 44.2%.
Regarding `CCCOc1ccc(C(=O)OCCN(CC)CC)cc1N` [Proparacaine], the “percentage of GFP+” value is 37.1%.
Under `COC1=C(OC)C(=O)C(CCCCCCCCCCO)=C(C)C1=O` [Idebenone] stands 43.7%; under `CC1(C)CCC(C)(C)c2cc(NC(=O)c3ccc(C(=O)O)cc3)ccc21` [Tamibarotene], 28.2%.
On to `CC(C)CN(C[C@@H](O)[C@H](Cc1ccccc1)NC(=O)O[C@H]1CO[C@H]2OCC[C@H]21)S(=O)(=O)c1ccc(N)cc1` [Darunavir], for which the “percentage of GFP+” value is 45.7%.
Turning to `CCN(c1cc(-c2ccc(CN3CCOCC3)cc2)cc(C(=O)NCc2c(C)cc(C)nc2O)c1C)C1CCOCC1`, the “percentage of GFP+” value is 54.5%.
Under `O=C(/C=C\n1cnc(-c2cc(C(F)(F)F)cc(C(F)(F)F)c2)n1)NNc1cnccn1` [Selinexor (KPT-330)] stands 14.7% (active).
Under `CC[C@@H](C)Nc1cc(C(=O)NC2CC3CCC(C2)N3c2ccc(C(=O)C3CC3)cn2)c(C)cc1C(N)=O` (some centres not stated) stands 5.49% (active); under `CCOc1nc2cccc(C(=O)OC(C)OC(=O)OC3CCCCC3)c2n1Cc1ccc(-c2ccccc2-c2nn[nH]n2)cc1` (configuration not stated) [Candesartan Cilextil], 44.8%; under `CN1CC[C@@H](c2c(O)cc(O)c3c(=O)cc(-c4ccccc4Cl)oc23)[C@@H]1CO`, 20.2%.
The value for `COC(=O)CCSCc1ccc(-c2onc(C)c2NC(=O)OC(C)c2ccccc2Cl)cc1` (configuration not stated) was 43.9%; that for `CCCCCCCCCCCC1=C(O)C(O)=CC(=O)C1=O` [Embelin] was 51.4%.
